The campaign covered roughly 16,000 compounds. About 160 (1%) were called active. Inconclusive results (about 8%) are left out. The sample as a whole holds a higher share of actives than the screen did. Values without a mark were called inactive. Calls come from the whole dose curve; as a rule, active = well fitted activation curve with a large enough effect; inconclusive = small, poorly fitted or top-dose-only effect; inactive = no such curve, though single readings can be large or run the other way.
% is set by controls: 0 for no effect and ±100 for the full control effect; potency is the fitted concentration of half-maximal effect.

In this experiment the target is Rap guanine nucleotide exchange factor 3 (Homo sapiens) (UniProt O95398). The experiment is described as follows: Validation qHTS for agonist of cAMP-regulated guanine nucleotide exchange factor 3 (EPAC1). Note: nearly all actives have a fitted effect of over 70% in size. Conditions: EPAC1 Rap1b BODIPY-GDP exchange, fluorescence; max response: hits give high values, percent of cAMP control response. The source says: Assay Provider (PI): Xiaodong Cheng Ph.D.
Sequence of Rap guanine nucleotide exchange factor 3 (Homo sapiens) (O95398 whole entry, looked up): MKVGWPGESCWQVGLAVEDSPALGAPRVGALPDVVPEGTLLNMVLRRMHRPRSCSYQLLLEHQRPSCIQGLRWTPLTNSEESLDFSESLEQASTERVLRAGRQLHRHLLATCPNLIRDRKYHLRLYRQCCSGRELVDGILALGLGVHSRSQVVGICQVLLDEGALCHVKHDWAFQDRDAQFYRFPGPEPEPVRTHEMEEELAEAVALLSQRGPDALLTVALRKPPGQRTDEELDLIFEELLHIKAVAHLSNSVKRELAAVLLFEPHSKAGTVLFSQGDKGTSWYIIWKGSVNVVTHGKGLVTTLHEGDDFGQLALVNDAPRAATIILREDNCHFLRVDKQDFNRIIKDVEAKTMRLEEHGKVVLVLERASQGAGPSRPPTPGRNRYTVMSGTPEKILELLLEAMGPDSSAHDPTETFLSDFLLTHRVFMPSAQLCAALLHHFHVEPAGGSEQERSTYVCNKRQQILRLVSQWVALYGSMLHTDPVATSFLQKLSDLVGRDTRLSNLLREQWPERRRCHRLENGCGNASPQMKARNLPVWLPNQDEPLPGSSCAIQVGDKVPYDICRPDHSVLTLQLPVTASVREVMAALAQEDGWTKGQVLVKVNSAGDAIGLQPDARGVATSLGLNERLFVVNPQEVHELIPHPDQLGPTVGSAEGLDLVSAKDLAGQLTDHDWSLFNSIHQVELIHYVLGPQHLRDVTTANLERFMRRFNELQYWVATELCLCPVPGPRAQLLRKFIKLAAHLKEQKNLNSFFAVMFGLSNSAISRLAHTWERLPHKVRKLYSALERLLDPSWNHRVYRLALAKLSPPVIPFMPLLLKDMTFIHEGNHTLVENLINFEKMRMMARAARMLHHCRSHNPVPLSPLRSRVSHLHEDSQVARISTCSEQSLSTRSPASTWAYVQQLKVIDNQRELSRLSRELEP
The University of Texas Medical Branch, […], TX
In multi-cellular eukaryotic organisms, the effects of cAMP are transduced by two ubiquitously-expressed intracellular cAMP receptors, the classic protein kinase A/cAMP-dependent protein kinase (PKA/cAPK) and the more recently discovered exchange protein directly activated by cAMP/cAMP-regulated guanine nucleotide exchange factor (EPAC/cAMP-GEF). Both PKA and EPAC are ubiquitously expressed in all tissues, and an increase in intracellular cAMP levels will lead to the activation of both PKA and EPAC. Therefore, careful dissections of the individual role and relative contribution of EPAC and PKA within the overall cAMP signaling in various model systems are critical for further elucidating the mechanism of cAMP signaling. To date no EPAC-specific antagonists and agonist, as well as isoform-specific agonists have been reported, and developing EPAC-specific pharmacological probes to determine the physiological functions that EPAC play in the overall cAMP-mediated signaling remains a major challenge within the research field. Furthermore, identified regulators of EPAC may lead to new mechanism-based therapeutic strategies specifically targeting the EPAC / cAMP-signaling components as EPAC has been implicated to play important roles in major human pathological conditions such as diabetes, heart disease, and cancer.
This qHTS will be used to screen the Molecular Libraries Small Molecule Repository (MLSMR) as a concentration-titration series using the NCGC unique quantitative screening (qHTS) platform to find activators for EPAC1. In addition, this assay will also be used as a counterscreen for the EPAC2 qHTS. This fluorescent based assay is developed and validated for EPAC1 that measures exchange using EPAC effector Rap1 complex with BODIPY-GDP, a GDP analog with a tethered fluorophores. Activators are identified by monitoring the change in fluorescence signal as the exchanged free BODIPY-GDP has a reduced fluorescence compared to Rap1-bound BODIPY-GDP. Increase in signal (activation) is the desired outcome for the EPAC1 agonist while no activity in this assay is desired for the EPAC2 agonist counterscreen.
[1] de Rooij, J., Zwartkruis, F. J., Verheijen, M. H., Cool, R. H., Nijman, S. M., Wittinghofer, A., and Bos, J.L. (1998) Nature 396, 474-477.
Briefly, three uL of reagents (100 nM EPAC1, 250 nM RAP1B-BODIPY-GDP, 50 uM GDP) were dispensed into a 1536-well Greiner black solid-bottom medium binding assay plate. Controls and test compounds (23 nL) were transferred to the plate via a Kalypsys pin tool equipped with a 1536-pin array. The plates were centrifuged at 1,000 rpm for 15 seconds followed by 5 minute incubation at room temperature. The assay plates were read at 5 minute intervals for 30 minutes in the ViewLux plate reader using 480nm excitation and 540nm emission filters. The results were normalized to the agonist positive control of 6.5 mM cAMP.
In general terms: Quantitative high-throughput screening tests each substance at several concentrations.
On to `COC(=O)c1ccccc1C(=O)NCc1nc(N2CCCC2)c2cccc(C)c2n1`, for which the max response was -26.9%.
The same measure, in the same setting: the result for `O=C(O)CCc1cccnc1` reads -31.6%; that for `O=c1cc(-c2ccc(O)c(O)c2)oc2cccc(O)c12`, 8.34%; that for `COc1ccccc1-c1cc(NCc2cccs2)ncn1`, -0.282%.
With `CCS(=O)(=O)Nc1cc(C(=O)N2C[C@@H](C)O[C@@H](C)C2)c2c(c1)nc(-c1ccccc1)n2C`, the max response was 19.2%.
Same read-out and setting: the result for `CC(Oc1ccccc1)C(=O)N[C@@H]1C(=O)N2[C@@H]1SC(C)(C)[C@@H]2C(=O)O` (stereo partly specified) reads -0.674%.
In the case of `CCOC(=O)C[C@H]1c2ccc(C(F)(F)F)cc2S(=O)(=O)N1c1ccccc1`, the max response was -85%.
Turning to `COC(C)C(C(=O)OCC1=CCN2CC[C@H](O)[C@@H]12)C(C)C` (stereo partly specified), the max response was 5.22%.
As for `O=C(c1ccco1)N1CCC[C@@]2(CCN(Cc3nccs3)C2)C1`, the max response is -63.4%.
Consider `NCCCNCCCCN(CCCN)/[N+]([O-])=N/O`, for which the max response is -13.7%.
For `C=C1C(=CC=C2CCC[C@@]3(C)[C@@H]2CC[C@H]3[C@H](C)CCCC(C)C)C[C@@H](O)C[C@@H]1O`, the max response is -125%.
On to `N#Cc1ccc[n+](CC(=O)c2ccc(F)cc2)c1`, for which the max response is 3.1%.
For `Cn1cccc1C(=O)N1CCC2(CC1)CN(c1cccc(-c3ccccc3)c1)C2`, the Potency was 112 µM (active).
Take `CN1CCC2(CC1)CCN(S(=O)(=O)c1ccccc1)CC2`: the max response was 2.56%.
In the case of `CC1(C)[C@H](O[C@H]2O[C@H](C(=O)O)[C@@H](O)[C@H](O)[C@H]2O[C@@H]2O[C@H](C(=O)O)[C@@H](O)[C@H](O)[C@H]2O)CC[C@@]2(C)[C@H]1CC[C@]1(C)[C@H]2C(=O)C=C2[C@H]3C[C@@](C)(C(=O)O)CC[C@]3(C)CC[C@]21C`, the max response is 5.45%.
Regarding `NNc1nnc(Cc2ccncc2)c2ccccc12`, the max response was 17.7%.
In the case of `COc1cccc(-c2nc(Nc3ccncc3)c3ccccc3n2)c1`, the Potency was 100 µM (active).
Turning to `CN(Cc1ccco1)c1cc(-c2ccccc2C(F)(F)F)ncn1`, the max response was 17%.
With `O=c1c(O)c(-c2ccc(O)cc2)oc2ccccc12`, the max response was -32.1%.
Consider `COc1ccc(CNc2ncncc2-c2ccccc2C)c(OC)c1`, for which the max response was -35%.
On to `CN1CCN(c2ncncc2-c2ccc(C(=O)N(C)C)cc2)CC1`, for which the max response was -22%.
Still for that read-out and setting: the result for `NC(=O)C(=O)N/N=C/c1ccc([N+](=O)[O-])o1` reads -37.2%; that for `Cc1csc(-c2nc3ccccc3n2C)n1`, 8.44%.
Same read-out and setting: next, `Cc1noc(C)c1-c1nccc(N2CCOCC2)n1`: 5.18%; `CC(=O)Oc1c2c(c3c(c1CC=C(C)C)O[C@@]14C(=CC5CC1C(C)(C)OC4(C/C=C(\C)C(=O)O)C5=O)C3=O)OC(C)(CCC=C(C)C)C=C2` (stereo partly specified): -112%; `CCCCCCCCCCCC(=O)O[C@H](CC(=O)O)C[N+](C)(C)C`: -21.3%.
Same read-out and setting: next, `COc1ccc2[nH]cc(CCNc3cc(-c4ccccc4CN(C)C)ncn3)c2c1`: -42%; `CS(=O)(=O)N1CCC2(CCN(c3ccncc3)CC2)CC1`: -40.6%; `O=C(NCCN1CCOCC1)c1cnn(-c2nccc(-c3cccs3)n2)c1C1CC1`: -10.9%.
With `O=C(c1cc(C(F)(F)F)cc(C(F)(F)F)c1)N1CCC2(CCCN(Cc3ccncc3)C2)CC1`, the max response was -115%.
With `C=CC(C1=CC(=O)C=CC1=O)c1ccc(O)cc1` (stereo unspecified), the max response is 3.74%.
In the case of `Cc1nc2cnc(Nc3ccccc3)nc2n(Cc2ccc(F)cc2)c1=O`, the max response is 15.4%.
On to `CCN1CCN(C(=O)N[C@@H](C(=O)N[C@@H]2C(=O)N3[C@@H]2SC(C)(C)[C@H]3C(=O)O)c2ccccc2)C(=O)C1=O`, for which the max response was 15.9%.
Take `COc1ccccc1CNc1ncncc1-c1cccc(NS(C)(=O)=O)c1`: the max response is -3.54%.
`CC(=O)OC1CCC2(O)CC1(C)CCC1C2CC1(C)C` (stereo unspecified): the max response is -18.2%.
For `Cc1cc(-c2ccnc(-n3ncc(C(=O)NC(C)(C)CO)c3C3CC3)n2)c(C)s1`, the max response is 5.17%.
Regarding `O=c1cnc2cnc(Nc3ccccc3)nc2n1Cc1ccc(F)cc1`, the max response is -19.3%.
Consider `CCC1CN(CCNC(=O)c2cccc(C)n2)Cc2cc(OC)ccc2O1` (stereo unspecified), for which the max response is 8.26%.
Turning to `c1ccc2c(Nc3ccncc3)nc(-c3ccoc3)nc2c1`, the max response was -4.89%.
As for `Cn1cc(-c2nc3cncnc3n(-c3ccccc3)c2=O)c2ccccc21`, the max response is -219%.
Regarding `O=S1(=O)CCO[C@H]2Cc3ccccc3[C@H]2N1Cc1ccccc1`, the max response was 7.53%.

These data come from PubChem BioAssay AID1645883 (National Center for Advancing Translational Sciences (NCATS), 2021).
